High-throughput results deposited in PubChem BioAssay by several laboratories.
KCC2 mod = KCC2 cotransporter modulators, thallium flux, primary screen, cell-based, HEK293 KCC2, FluoZin-2 fluorescence, MLSMR; actives 2.2% (n = 190,000); B-score of Tl+ flux slope (higher = more flux/activation; lower = inhibition) at 10 µM; KCC2 cells, thallium flux FluoZin-2 fluorescence; AID 1456, 2008; Solute carrier family 12 member 5 (Homo sapiens), Q9H2X9;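 active means thallium flux slope and its plate-corrected score both differing from the plate sample mean at a set confidence after two filtering rounds, in either direction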;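 further: slope of fluorescence scaled to starting intensity during 10 to 20 s after thallium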
ROMK mod = ROMK potassium channel modulators, primary screen, cell-based, thallium flux, MLSMR library; B-score at 10 µM; AID 1918, 2009; ATP-sensitive inward rectifier potassium channel 1 (Homo sapiens), P48048; actives 2% (n = 130,000); Tet-inducible ROMK, thallium flux fluorescence; actives lie on both sides;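 active means signal ratio slope over the read window, or its plate-corrected B-score, at least 3 SD from the plate mean, either direction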;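 further: B-score of the F/F0 ratio slope over 7 to 12 s after thallium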
S1P3 antagonist = S1P3 receptor antagonists, primary screen, cell-based; Sphingosine 1-phosphate receptor 3 (Homo sapiens), Q99500; CHO S1P3 NFAT-BLA reporter, FRET fluorescence, antagonist mode; inhibition, % at 4.98 µM; actives 0.27% (n = 170,000); AID 485, 2006;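 active means inhibition above the plate cutoff, the mean inhibition of test wells on that plate plus 3 SD, cut at about 28% in these data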;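 further: cells challenged with S1P at its EC80 of 0.8 µM; blue over green emission ratio from cleaved BLA substrate after 4 h stimulation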
RAM network inh = inhibitors of the yeast RAM network, primary screen, dse1pr::URA3 reporter, 5-FOA selection; AID 868, 2007; actives 1.8% (n = 190,000); inhibition, % at 50 µM; S. cerevisiae dse1pr::URA3 reporter, 5-FOA growth OD615, 2 d; analog-sensitive cbk1-as2 kinase mutant strain;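 active means inhibition above a set limit, 3 SD over mean compound inhibition, cut at about 8.4% in these data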;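 further: inhibition rescues growth on 5-FOA so higher OD means more RAM inhibition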
S1P4 antag = S1P4 receptor antagonists, primary screen, cell-based; Sphingosine 1-phosphate receptor 4 (Homo sapiens), O95977; inhibition, % at 4.98 µM; actives 0.26% (n = 220,000); S1P4-expressing cells, antagonist mode, reporter read-out; in the data active means inhibition above about 29%
Target sequence (O95977 whole entry, looked up): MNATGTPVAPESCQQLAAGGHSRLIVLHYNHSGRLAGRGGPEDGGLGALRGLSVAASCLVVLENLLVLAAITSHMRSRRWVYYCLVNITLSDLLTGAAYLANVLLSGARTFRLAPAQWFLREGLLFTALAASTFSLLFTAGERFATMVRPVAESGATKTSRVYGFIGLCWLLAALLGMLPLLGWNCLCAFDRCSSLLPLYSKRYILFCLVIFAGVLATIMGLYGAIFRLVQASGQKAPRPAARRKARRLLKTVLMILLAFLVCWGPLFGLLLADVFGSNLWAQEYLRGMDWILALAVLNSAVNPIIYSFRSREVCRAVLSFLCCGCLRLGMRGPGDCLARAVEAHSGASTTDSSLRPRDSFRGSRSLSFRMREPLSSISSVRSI
S1P4 ag = S1P4 receptor agonists, primary screen, cell-based; Sphingosine 1-phosphate receptor 4 (Homo sapiens), O95977; S1P4-expressing cell line, agonist reporter assay; activation, % at 4.98 µM; actives 0.35% (n = 220,000); AID 1509, 2009; in the data active means activation above about 11%
ROMK hit retest = ROMK channel modulator hit retest, confirmation, cell-based, thallium flux, duplicate, resupplied hits; normalized thallium flux (F/F0 slope) at 10 µM; AID 1917, 2009; shares compounds with ROMK mod; actives 54% (n = 3,000); fluorescence ratio; stronger effect = lower value;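 active means Flux at 10 µM at least 3 SD below or above vehicle control mean in one or both replicates; inconclusive means no clear call, values can overlap the other calls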
Large screens that a line does not name were inactive (follow-up assays come after a bar, where shown). A selection: hits, their analogues and other compounds. The true share with any hit is near 5.1%.

COc1ccc(Nc2nc(-c3cccc([N+](=O)[O-])c3)nc3ccccc23)cc1	none
O=S(=O)(Nc1cccc(-c2cn3cccnc3n2)c1)c1ccccc1	none
O=C(CCCCN1CCCCC1)c1ccc2c(c1)Cc1ccccc1-2	ROMK mod -4.5 | ROMK hit retest 0.064
C/C=C/c1c(F)c(F)c(Oc2ccc(C(=O)O)cc2)c(F)c1F	ROMK mod 3.8 (no result: KCC2 mod, S1P3 antagonist) | ROMK hit retest inactive
Cc1ccc(NC(=O)O/N=C/c2c(C)nn(C(C)(C)C)c2C)cc1Cl	none (no result: KCC2 mod, ROMK mod, RAM network inh)
CC(=O)N1C(C(=O)O)CSC1c1ccc(C)cc1 (stereo not given)	none (no result: ROMK mod, S1P4 antag, S1P4 ag) | ROMK hit retest inactive
O=C(COc1cccc(Cl)c1)NNC(=S)Nc1ccccc1	none (no result: ROMK mod)
CCOc1ccc(-n2c(C)cc(C(=O)NS(=O)(=O)c3ccc(C)cc3)c2C)cc1	none (no result: ROMK mod)
CCOCCCNCc1ccc(OC)c(OC)c1	none (no result: ROMK mod)
CCOC(=O)C1CCN(C(=O)c2cccc(NS(=O)(=O)c3ccc(F)c(F)c3)c2)CC1	none
Cc1nc2ncccn2c1-c1csc(Nc2ccc(N(C)C)cc2)n1	ROMK mod 7.19 | ROMK hit retest inactive
Cn1ncc2c(N3CCC(Cc4ccccc4)CC3)ncnc21	none
CC(C)n1c(SCC(=O)NCc2ccco2)nc2c1c(=O)n(C)c(=O)n2C	none
COc1ccc(C(=O)CCN2CCN(c3ccccc3F)CC2)cc1	ROMK mod -10 | ROMK hit retest inactive
OC(COCc1cccs1)CN1CCN(c2cccc(Cl)c2)CC1 (stereo not given)	ROMK mod -2.6 | ROMK hit retest 0.054
Cc1cc(S(=O)(=O)NCC(C)C)ccc1OCC(=O)N1CCOCC1	none (no result: ROMK mod)
O=C(/C=C/c1ccccc1Cl)c1cccnc1	ROMK mod -7.4 (no result: S1P3 antagonist) | ROMK hit retest 0.044
COc1ccc(OC)c(-c2csc(NC(=O)C3COc4ccccc4O3)n2)c1 (stereo not given)	none
COc1cc(C)c(Cl)cc1S(=O)(=O)NC1CC(C)(C)NC(C)(C)C1	ROMK mod -6.4 | ROMK hit retest 0.052
COc1ccc(NC(=S)NNc2ccc([N+](=O)[O-])cc2S(=O)(=O)Nc2ccc(C)cc2C)cc1	none
COc1ccc(CC(=O)Nc2cccc(-c3nnc(-c4ccccc4)o3)c2)cc1OC	none (no result: ROMK mod) | ROMK hit retest 0.064
CN(C)S(=O)(=O)c1ccc(C(=O)OCC(=O)NCc2ccco2)cc1	none
N#CC1=C(N)C(C#N)(C#N)[C@H](c2ccncc2)[C@H]2CC3(CC=C12)OCCO3	ROMK mod -3.8 | ROMK hit retest inconclusive
CCOC(=O)CSC1=C(C#N)C(c2ccccc2OCC)C(C#N)C(=O)N1 (stereo not given)	ROMK mod 3.2 | ROMK hit retest inactive
CCOc1ccc2ncc(S(=O)(=O)c3ccc(C)cc3)c(N3CCC4(CC3)OCCO4)c2c1	none (no result: ROMK mod) | ROMK hit retest 0.063
C=CCOc1ccc(C=Nc2cccc(Cl)c2)c(O)c1	ROMK mod -2.9 | ROMK hit retest inactive
CC(C)c1cc(=O)oc2c3c4c(cc12)CCCN4CCC3	none (no result: ROMK mod) | ROMK hit retest 0.054
O=C(O)CC1NC(=O)N(C2CCCCC2)C1=O (stereo not given)	none
COc1ccccc1N1CCN(CCCCCCOc2ccc(F)cc2)CC1	ROMK mod -4.5 | ROMK hit retest 0.038
O=C(c1ccc(Cl)nc1)c1cccs1	none (no result: KCC2 mod, ROMK mod, RAM network inh)
Cc1ccc(-n2c(Cl)c(Cl)nc(Cl)c2=O)cc1	ROMK mod -4.7, S1P4 antag 76 | ROMK hit retest 0.047
CC(C)c1ccc2oc(-c3ccc(N)cc3)nc2c1	none (no result: ROMK mod) | ROMK hit retest inactive
COC(=O)N/N=C/c1ccc(OC(=O)c2ccco2)c(OC)c1	ROMK mod 4.62 (no result: RAM network inh) | ROMK hit retest inactive
O=C(CSc1nnc(Cn2c(=O)sc3ccccc32)n1CCc1ccccc1)N1CCCC1	none (no result: ROMK mod) | ROMK hit retest inactive
